Vaccinia mCherry – qHTS for Stage-Specific Inhibitors of Vaccinia Orthopoxvirus: mCherry Reporter Primary qHTS; Vaccinia virus mCherry reporter infection, fluorescence; Potency, µM (series often up to 36.5 µM), hits mostly inhibitors; hit rate 0.63% among 310,000; calls by dose curve; tested in A549 cells; further: nearly all actives have a fitted effect of over 35% in size
Sm TGR block – qHTS Assay for the Inhibitors of Schistosoma Mansoni Peroxiredoxins; Schistosoma mansoni thioredoxin glutathione reductase (TGR), Q962Y6; purified TGR, DTNB reduction, TNB absorbance 405 nm; Potency, µM (series often up to 114 µM), usual class: inhibitors; hit rate 3% among 360,000; further: nearly all actives have a fitted effect of over 60% in size
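Kinetic colorimetric format: TGR-catalysed, NADPH-driven DTNB reduction monitored via TNB absorbance. Enzyme dispensed at 20 nM; compound exposure 15 min at room temperature before reaction start.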
FMDV antiviral – High Throughput Screening for Foot and Mouth Disease Virus Antivirals; FMDV antiviral cell-based qHTS; Potency, µM (top dose mostly 57.9 µM), hits mostly inhibitors; hit rate 1.2% among 410,000; AID 1159524, 2015; calls by dose curve; tested in HEK293T cells; further: read-out not given here; nearly all actives have a fitted effect of over 45% in size
Vaccinia Venus – qHTS for Stage-Specific Inhibitors of Vaccinia Orthopoxvirus: Venus Reporter Primary qHTS | hit rate 0.46% among 330,000 | Potency, µM (highest dose often 36.5 µM), most hits filed as inhibitors | Vaccinia virus Venus reporter expression, fluorescence; calls by dose curve; tested in A549 cells; further: nearly all actives have a fitted effect of over 30% in size
HCMV inh – qHTS Assay for inhibitors of the human cytomegalovirus (HCMV) | activity change, negative = inhibition, % at 57.5 µM | HFF cells, HCMV-luciferase reporter, 72 h; hits give low values | hit rate 4.5% among 410,000; in the data active means activity change below about -60%; inconclusive means no clear call, values can overlap the other calls; inactive means above about -39%
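Steps: HFFs plated, 16 h 37C; compounds added; HCMV-luciferase added to MOI 1 PFU/cell; 72 h 37C; OneGlo reagent, 5 min room temperature; luminescence read, normalized to controls.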
HCV inhibitor – qHTS Assay for Inhibitors of Hepatitis C Virus (HCV) | hit rate 3.4% among 340,000 | Potency, µM (top dose mostly 41.8 µM), most hits filed as inhibitors | Huh7.5.1 HCVcc-Cre infection, luciferase reporter, 44 h
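A cell-based infection assay in which seeded cells (1,000 per well) receive test compound after 4 h, are inoculated with HCVcc-Cre at approximately 0.5 moi, and are incubated 44 h before luminescence detection.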
Hits are given with their value; - = inactive; ? = inconclusive; . = no result shown; [ ] = dose if it differs, or a comment. Sampled rows, rich in hits. Any-hit rate of the full collection: about 9.3%. Unless noted, the call rests on the fitted dose curve; in most records, active means well fitted curve in the direction sought with a large enough effect; inconclusive means small, poorly fitted or top-dose-only effect, or another doubt; inactive means no such curve, though single readings can be large; an effect the other way counts as inactive or inconclusive.

SMILES	Vaccinia mCherry	Sm TGR block	FMDV antiviral	Vaccinia Venus	HCMV inh	HCV inhibitor
CCN1CCN(C(=O)c2ccc(CNS(=O)(=O)c3cccc(OC)c3)cc2)CC1	-	-	-	-	-	-
O=C(OCc1cc(=O)n2nc(C3CC3)sc2n1)c1ccc(NC(=O)c2ccccc2Cl)cc1	?	-	20µM	-	-	.
CCOC(=O)CCc1c(C)nc(-n2[nH]c(C)c(CCO)c2=O)[nH]c1=O	-	16µM	-	-	-	-
CCOC(=O)Cn1c(=O)c2c(nc(Br)n2Cc2ccccc2Cl)n(C)c1=O	-	-	?	-	-	?
O=C(/C=C/c1ccc(Cl)cc1Cl)Nc1ccc(CN2CCOCC2)cc1	.	-	?	.	-86	3.2µM
CCOc1ccccc1NC(=O)Nc1cccc(S(N)(=O)=O)c1	-	-	-	-	?	32µM
COc1cccc(NC(=O)c2cc(-c3ccc(OC)cc3OC)nc3ccccc23)c1	.	.	-	.	-	?
CCCCNC(=O)COC(=O)c1c2c(nc3ccccc13)/C(=C\c1cccs1)CC2	-	.	-	?	-	2.8µM
CSCCC(NC(=O)c1ccccc1Br)C(=O)N1CCC(C)CC1 (stereo not given)	-	-	-	-	-	-
COC(=O)c1ccc(NC(=O)CSc2nc3ccc(N4C(=O)C5C6C=CC(C6)C5C4=O)cc3s2)cc1 (stereo not given)	?	-	14µM	7.1µM	-64	11µM
COc1ccc(-c2n(Cc3ccccc3)c3ccccc3[n+]2Cc2ccccc2)cc1	.	.	?	.	-98	?
CC(C)C1CC(C(=O)Nc2ccccc2)C(=O)O1 (stereo not given)	-	.	-	-	-	-
Cc1ccc(-n2ncc(C(=O)Nc3c(Cl)cccc3Cl)c2C2CCNCC2)cc1	-	-	-	-	?	.
CC(C)c1[nH]nc2c1C(c1cccc(C(F)(F)F)c1)N(c1ccccc1)C2=O (stereo not given)	.	.	.	.	-	.
Cc1cc(C)cc(NC(=O)[C@@H](NC(=O)c2ccco2)C(C)C)c1	-	-	-	-	-	-
CCCC(=O)Nc1cccc(NC(=O)c2ccc([N+](=O)[O-])cc2Cl)c1	-	-	-	-	?	7.94µM
COc1cccc(-c2noc(C3CCCN(C(=O)CC(C)(C)C)C3)n2)c1 (stereo not given)	.	-	-	.	-	10µM
CC(C)c1ccc(C2=CC(c3ccc(C(C)C)cc3)n3nnnc3N2)cc1 (stereo not given)	?	-	-	-	-	.
CC(=O)N1N=C(c2ccco2)CC1c1cc2cc(C)ccc2nc1Cl (stereo not given)	-[7.34 µM]	?	-	-[7.34 µM]	-	-
CCOC(=O)C(NCc1ccccc1)(NC(=O)c1ccccc1)C(F)(F)F (stereo not given)	-	-	-	-	-	-
COc1ccc(S(=O)(=O)N2CCN(C(=O)C3COc4ccccc4O3)CC2)cc1 (stereo not given)	.	18µM	-	.	-	-
CON(C)S(=O)(=O)c1cccc(C(=O)NC2CCSc3ccccc32)c1 (stereo not given)	-	-	-	-	-74	?
COc1ccc(N2C(=O)C(Cl)=C(Nc3ccccc3OC)C2=O)cc1	-	-	-	-	-	-
COc1cc(/C=N/N2C(C)CCCC2C)cc(OC)c1O (stereo not given)	.	45µM	-	.	-	-
COc1cc2[nH]c(Cl)c([N+](=O)[O-])c2cc1OC	-	2µM	?	-	-	-
SMILES	Vaccinia mCherry	Sm TGR block	FMDV antiviral	Vaccinia Venus	HCMV inh	HCV inhibitor
CCOC(=O)C1(CCc2ccccc2)CCN(C(=O)C(C)n2cncn2)CC1 (stereo not given)	-	-	-	-	-	-
CCOC(=O)C1C(=O)CC(C)(O)C(C(=O)OCC)C1c1cccc(OC(F)(F)C(F)F)c1 (stereo not given)	.	-	-	.	-	-
CCOC(=O)c1cc(-c2ccccc2)sc1NC(=O)CN1C(=O)c2ccccc2C1=O	.	.	-	-	-	-
COc1cc(/C=C/c2ccc3cccc(OC)c3n2)c(O)c([N+](=O)[O-])c1	.	-	-	.	-	?
C=CCc1cccc(/C=N/NC(=O)C(C)Nc2cccc(C)c2)c1O (stereo not given)	?	-	-	-	-80	?
Nc1nc(N)c2c(ccc3c2ccn3Cc2cccc([N+](=O)[O-])c2)n1	0.35µM	.	?	11µM	-99	.
CCOC(=O)NC1(NC(C)C)Oc2ccccc2O1	-	45µM	-	-	-	-
O=C(NCc1cccnc1)c1cc(Cl)ccc1[N+](=O)[O-]	-	-	-	-	-	-
O=[N+]([O-])c1ccc(Cl)c(S(=O)(=O)Nc2ccc(-c3ccc(N4CCCC4)nn3)cc2)c1	-	-	-	-	-64	-
CCN(CC)CCn1c(SCC(=O)Nc2ccc(F)cc2)nc2c(sc3ccccc32)c1=O	.	-	.	.	.	.
Cc1c(C(=O)OC2CCCCC2)[nH]c2c1C(=O)CC(c1ccc(F)cc1)C2 (stereo not given)	-[7.34 µM]	-	-	-[7.34 µM]	-	.
COc1ccc(C(=O)NC(c2ccc(Cl)cc2)c2cc(Cl)c3cccnc3c2O)cc1 (stereo not given)	10µM	-	-	?	-	.
COc1cc(C(=O)N/C(=C\c2cn(C)c3ccccc23)C(=O)N2CCN(C)CC2)cc(OC)c1OC	?	-	-	-	-	-
O=C(Nc1ccccc1)c1cc(C2CCCN(C(=O)C3CC3)C2)on1 (stereo not given)	-	.	-	-	-	.
COc1cc(NC(=O)c2cnn(-c3cccc(F)c3)c2C2CCNCC2)cc(OC)c1OC	-	-	-	-	-	.
CCc1cc2cc(C(=O)Nc3ccc(C)cc3)sc2s1	-	-	-	-	-67	-
COc1ccc(C2=NN(C(=O)c3cccs3)C(c3ccccc3O)C2)cc1 (stereo not given)	?	-	-	?	-95	?
O=C(/C=C/c1ccco1)c1ccc(NC(=O)C23CC4CC(CC(C4)C2)C3)cc1	-	10µM	-	-	-	-
Cc1onc(-c2ccccc2)c1C(=O)c1ccccc1	-[7.34 µM]	-	-	-[7.34 µM]	-	-
Cc1sc(NC(=O)CSc2nnc3scc(-c4ccccc4)n23)c(C#N)c1C	.	-	-	.	-	?
c1csc(C2C3=C(Nc4ncnn42)c2ccccc2OC3)c1 (stereo not given)	-	45µM	?	-	?	-
Cc1cc(C(=O)CCl)c(C)n1-c1c(C)n(C)n(-c2ccccc2)c1=O	?	-	28µM	?	-	8.9µM
Nc1nc(Cl)cc(N2CCC(c3cc(-c4ccc(Cl)cc4Cl)n[nH]3)CC2)n1	.	-	?	.	-100	22µM
COc1ccc(-c2cn[nH]c2-c2ccc(OCc3ccccc3)cc2O)cc1OC	11µM	-	?	?	-	?
Cc1cc(CNC(=O)CC2C(=O)NCCN2CC(c2ccccc2)c2ccccc2)on1 (stereo not given)	-	?	-	-	-	-
C=CCc1cccc2cc(C(=O)Nc3cccc(C(=O)O)c3)c(=O)oc12	.	-	-	.	-	-

Compound activity as filed in PubChem.
